Results published in ChEMBL document CHEMBL3433997, “St. Jude Leishmania screening dataset” (2016).

Legend:
Assay type in all cases: functional
[1] = target: Solute carrier family 2, facilitated glucose transporter member 1 (Homo sapiens) (UniProt P11166); experiment: ST_JUDE_LEISH: Cytotoxicity at 2uM final concentration against transgenic Leishmania Mexicana promastigotes LmGLUT1 that are glucose transport deficient and complemented with the human glucose transporter GLUT1. Activity is measured by DNA content using SYBR green in vitro
Chain of Solute carrier family 2, facilitated glucose transporter member 1 (Homo sapiens) (P11166 whole entry): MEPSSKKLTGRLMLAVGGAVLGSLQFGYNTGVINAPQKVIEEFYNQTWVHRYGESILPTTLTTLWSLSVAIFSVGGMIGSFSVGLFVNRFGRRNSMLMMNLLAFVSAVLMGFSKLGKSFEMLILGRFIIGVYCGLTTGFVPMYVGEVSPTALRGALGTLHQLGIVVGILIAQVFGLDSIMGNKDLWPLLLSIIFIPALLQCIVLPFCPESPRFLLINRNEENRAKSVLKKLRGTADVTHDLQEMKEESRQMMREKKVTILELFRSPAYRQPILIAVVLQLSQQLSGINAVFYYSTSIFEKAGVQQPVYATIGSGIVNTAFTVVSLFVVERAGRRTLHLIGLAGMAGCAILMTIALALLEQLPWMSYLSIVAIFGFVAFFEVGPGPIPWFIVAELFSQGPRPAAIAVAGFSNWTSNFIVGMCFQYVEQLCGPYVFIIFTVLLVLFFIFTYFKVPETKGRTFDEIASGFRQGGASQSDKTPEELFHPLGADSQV

[2] = target: Hexose transporter 1 (Plasmodium falciparum) (UniProt O97467); experiment: ST_JUDE_LEISH: Cytotoxicity at 2uM final concentration against transgenic Leishmania Mexicana promastigotes LmPfHT that are glucose transport deficient and complemented with the Plasmodium falciparum hexose transporter. Activity is measured by DNA content using SYBR green in vitro
[3] = target: Glucose transporter (Leishmania mexicana) (UniProt O61059); experiment: ST_JUDE_LEISH: Cytotoxicity at 2uM final concentration against transgenic Leishmania Mexicana promastigotes LmGT2 that are glucose transport deficient and complemented with the L. Mexicana glucose transporter 2. Activity is measured by DNA content using SYBR green in vitro

Cc1cccc(CN2CCCC3(CCN(Cc4ccccc4O)C3)C2)c1 (stereo not drawn)
inhibition [1]: 2.62%
inhibition [2]: 1.27%
inhibition [3]: -0.38%

O=C(N[C@@H](Cc1ccccc1)[C@H](O)CNCCC(F)(F)F)c1cccc(CCC2CC2)c1
inhibition [1]: 0.82%
inhibition [2]: 1.82%
inhibition [3]: 2.39%

CCCCNCc1ccc(-c2nc(CN(CCCN3CCN(C)CC3)C(=O)Nc3cccc(Cl)c3)cs2)cc1
inhibition [1]: 5.24%
inhibition [2]: 9.93%
inhibition [3]: 5.61%

O=S(=O)(c1csc2ccccc12)N(CCC(O)(C(F)(F)F)C(F)(F)F)Cc1cccc(O)c1
inhibition [1]: -1.82%
inhibition [2]: -2.19%
inhibition [3]: -4.98%

FC(F)(F)c1ccc2c(NCCc3ccccc3)ccnc2c1
inhibition [1]: 4.24%
inhibition [2]: 5.12%
inhibition [3]: 3.79%

O=C(Nc1cccc(-c2csc(-c3nc4ccccc4[nH]3)c2)c1)c1ccncc1
inhibition [1]: 11.6%
inhibition [2]: 8.89%
inhibition [3]: 6.69%

CN(C)CCN(C)Cc1ccc(-c2ccc3c(Nc4ccc(Cl)cc4F)ccnc3c2)o1
inhibition [1]: 1.16%
inhibition [2]: 2.08%
inhibition [3]: 2.79%

O=C(Nc1ccc2c(c1)CCC2)c1ccc(N2CCN(c3ccncc3)CC2)cn1
inhibition [1]: 11.7%
inhibition [2]: 12.8%
inhibition [3]: 14.7%

CCC(C)NS(=O)(=O)c1ccc2nc(Nc3ccc(C)cc3)n(C3CCCCC3C)c2c1 (stereo not drawn)
inhibition [1]: 4.96%
inhibition [2]: 3.92%
inhibition [3]: 2.03%

COc1cc(CNc2ncc(-c3ccsc3)c(-c3nccs3)n2)cc(OC)c1
inhibition [1]: 1.79%
inhibition [2]: 1.49%
inhibition [3]: -0.78%

COc1ccc(C2CC(c3cccs3)=NN2C(=O)CNc2cccc(C#N)c2)cc1OC (stereo not drawn)
inhibition [1]: 7.28%
inhibition [2]: 14.4%
inhibition [3]: 2.41%

Cc1[nH]cnc1-c1cccc(NC(=O)c2cc3ccccc3s2)c1
inhibition [1]: -1.01%
inhibition [2]: -1.53%
inhibition [3]: -0.35%

COc1ccc(CNC2CCN(C)CC2)cc1-c1ccc(S(=O)(=O)NCc2ccccc2)c(C)c1
inhibition [1]: 7.68%
inhibition [2]: 8.41%
inhibition [3]: 7.94%

COc1ccc(OC)c(NC(=O)C2c3ccccc3C(=O)N(CC(C)C)C2c2cccs2)c1 (stereo not drawn)
inhibition [1]: -1.99%
inhibition [2]: -2.35%
inhibition [3]: -0.44%

CC[C@H](NC(=O)c1c(CN2CCC(N3CCCCC3)CC2)c(-c2ccccc2)nc2cc(O)ccc12)c1ccccc1
inhibition [1]: -0.16%
inhibition [2]: -0.44%
inhibition [3]: 1.08%

N#Cc1ccc(-c2ccc(C(=O)NCCCCN3CCC(c4ccc5c(c4OCC(N)=O)CCCC5)CC3)cc2)cc1
inhibition [1]: 1.23%
inhibition [2]: 0.2%
inhibition [3]: 1.1%
